CYP2C19 inhib: blocks human cytochrome P450 2C19; P33261; CYP2C19 Supersomes, luciferin-H EGE luminescence, 30 min; inhibition, % at 5 µM; 96,000 tested, 21% active;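 active = CYP2C19 inhibition above a set limit at 5 µM in the primary screen, cut at about 50% in these data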;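 also: plate controls were negative control wells for no effect and 2.5 mM tranylcypromine positive control for full effect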
Target sequence (P33261 whole entry, looked up): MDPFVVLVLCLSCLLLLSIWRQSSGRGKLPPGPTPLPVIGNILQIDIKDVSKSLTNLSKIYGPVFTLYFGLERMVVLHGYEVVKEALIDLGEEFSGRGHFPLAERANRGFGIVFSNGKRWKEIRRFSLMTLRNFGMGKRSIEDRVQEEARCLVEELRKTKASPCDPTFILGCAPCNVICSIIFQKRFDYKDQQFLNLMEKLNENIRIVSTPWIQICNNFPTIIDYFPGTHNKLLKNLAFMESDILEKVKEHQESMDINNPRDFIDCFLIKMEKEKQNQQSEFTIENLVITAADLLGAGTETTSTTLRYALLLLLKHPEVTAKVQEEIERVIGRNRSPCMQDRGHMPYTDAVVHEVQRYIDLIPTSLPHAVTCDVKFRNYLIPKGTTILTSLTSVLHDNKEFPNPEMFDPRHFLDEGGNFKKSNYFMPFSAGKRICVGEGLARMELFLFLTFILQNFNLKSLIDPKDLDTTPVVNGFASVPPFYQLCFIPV
CYP2C19 activ: cytochrome P450 2C19 (human) activation; P33261; recombinant CYP2C19, luciferin-H EGE luminescence; hits give high values; 0 = fully inhibited enzyme, 1 = untreated enzyme; activation factor at 5 µM; 96,000 tested, under 10 active;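 active = activation factor of at least 2 at 5 µM in the primary screen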;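 also: 0 = wells with 2.5 mM tranylcypromine and 1 = vehicle-only wells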
CYP2C9 inh: human CYP2C9 inhibition. 96,000 tested, 20% active. AID 777. inhibition, % at 5 µM. CYP2C9 Supersomes, luciferin-H conversion, luminescence;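 active = blocking of liver enzyme CYP2C9 beyond about 50% at 5 µM, limit read from the data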
CYP2C9 act: increases human cytochrome P450 2C9 activity; AID 1024; 96,000 tested, 1.4% active; recombinant CYP2C9, luciferin-H conversion, luminescence; hits give high values; factor 1 = untreated enzyme, 0 = blocked; activation factor at 5 µM; P11712;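 active = activation factor of 2 or more for CYP2C9 at a 5 µM dose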;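 also: 0 = sulfaphenazole-blocked wells and 1 = vehicle-only wells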
EphB4 antag: blocks human EphB4 binding to ephrin-B2; inhibition, % at 7 µM; EphB4 LBD / TNYL-RAW-Alexa532 peptide, fluorescence polarization; AID 720; 97,000 tested, 0.15% active;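 active = inhibition above the screen-wide mean inhibition plus 3 SD, cut at about 15% in these data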;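 also: 0% = DMSO wells and 100% = excess unlabeled TNYL-RAW peptide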
The depositor's hits bear a star; . = no result given. Rows were chosen to be rich in hits. Some 27% of all compounds tested hit in one or more screens of this group.

SMILES	CYP2C19 inhib	CYP2C19 activ	CYP2C9 inh	CYP2C9 act	EphB4 antag
Cn1c(C(=O)OC(C(=O)NCc2ccco2)c2ccncc2)cc2sccc21 (configuration not stated)	98*	0	90*	0.1	-2
C(#CCN1CCOCC1)COCCOC(c1ccccc1)c1ccccc1	21	0.8	33	0.7	6
Nc1nc(SCC(=O)Nc2ccccc2Sc2ccc(Cl)cc2)n[nH]1	100*	0	99*	0	0
CCc1ccccc1S(=O)(=O)Cc1ccc(C(=O)NC(C)C)o1	.	.	.	.	4
CCn1c(SCC(=O)N2CCN(c3ccc(Cl)cc3)CC2)nc2ccccc2c1=O	24	0.8	47	0.5	-1
COCCCn1c(SCC(=O)OC2CCCCC2)nnc1-c1ccco1	22	0.8	-123	2.2*	1
C(=N\n1cnnc1)/c1ccc(OC2CSC2)cc1	93*	0.1	85*	0.1	1
Cc1cccc(C)c1N1CCN(S(=O)(=O)c2ccc(F)cc2)CC1	97*	0	93*	0.1	0
Nc1ncnc2c1ncn2CCOc1ccccc1	4	1	-13	1.1	-1
CC(C)CNC(=O)c1ccccc1NC(=O)Nc1ccccc1	32	0.7	52*	0.5	-3
CCN1CCCC1CNC(=O)c1cn(CC)c2ccc(S(=O)(=O)N3CCCCCC3)cc2c1=O (configuration not stated)	13	0.9	40	0.6	2
COc1ccc(N2C(=O)C3CCCN3C2c2ccccc2F)cc1 (configuration not stated)	18	0.8	12	0.9	-8
O=C(CSc1nc2ccccc2o1)Nc1ccccc1N1CCOCC1	92*	0.1	95*	0.1	1
Cc1ccccc1NS(=O)(=O)c1cc(C(=O)N2CCCC2)ccc1C	20	0.8	35	0.6	8
COc1ccc(S(=O)(=O)Nc2ccc(S(=O)(=O)N3CCOCC3)cc2)cc1	60*	0.4	94*	0.1	-15
CCNC(=O)COC(=O)/C=C/c1ccccc1[N+](=O)[O-]	-3	1	-33	1.3	-2
O=C(Nc1nnc(-c2ccccc2Cl)o1)c1nc2ccccc2s1	69*	0.3	34	0.7	-5
O=C(NCc1ccccn1)Nc1cccc(NC(=O)NCc2ccccn2)c1	-8	1.1	-15	1.2	.
O=C(CSc1nc2ccccc2[nH]1)c1ccc2c(c1)OCO2	92*	0.1	71*	0.3	3
C=CCN(CC=C)S(=O)(=O)c1ccc2nc(NC(=O)C(C)C)sc2c1	81*	0.2	93*	0.1	8
COC(=O)CSc1nc2ncccc2[nH]1	-14	1.1	-3	1	-1
CCc1ccc(N2CC(C(=O)N/N=C/c3cccc([N+](=O)[O-])c3)CC2=O)cc1 (configuration not stated)	16	0.8	69*	0.3	5
CCCOc1ccc(N2CC(C(=O)Nc3ccccc3F)CC2=O)cc1 (configuration not stated)	3	1	41	0.6	4
Cc1cc(C)c(S(N)(=O)=O)c(C)c1-n1cnnn1	-12	1.1	-14	1.1	-1
Cc1nn(-c2ccccc2)c2sc(C(=O)NNC(=O)COc3ccccc3)cc12	2	1	32	0.7	-7
SMILES	CYP2C19 inhib	CYP2C19 activ	CYP2C9 inh	CYP2C9 act	EphB4 antag
Cc1nn(Cc2ccccc2)c2c1C(c1cccnc1)C(C#N)=C(N)O2 (configuration not stated)	26	0.7	26	0.7	-6
Cc1ccc2cc(C(c3nnnn3Cc3ccccc3)N3CCc4ccccc43)c(=O)[nH]c2c1 (configuration not stated)	10	0.9	30	0.7	-2
CCN(Cc1ccccc1)S(=O)(=O)c1ccc2oc(C(=O)O)c(C)c2c1	2	1	98*	0	.
CCOCCCNC(=O)c1ccccc1SCC	.	.	.	.	2
COC(=O)Nc1ccc(S(=O)(=O)N(C)C)cc1	-21	1.2	-20	1.2	3
Cc1nc2c(C(=O)N3CCCC3)cnn2c(C)c1Cc1c(F)cccc1Cl	54*	0.5	-20	1.2	-3
Cc1ccc(C)n1-c1ccccc1N	.	.	.	.	4
O=C(CCn1c(=O)[nH]c2ccccc2c1=O)Nc1ccccc1	53*	0.5	47	0.5	1
O=C(CN1C(=O)NC2(CCCCCCC2)C1=O)NC(=O)NCc1ccco1	9	0.9	9	0.9	-3
COc1ccc(OC)c(NC(=S)N2CCN(C/C=C/c3ccccc3)CC2)c1	6	0.9	1	1	6
CCOC(=O)c1c(NC(=O)CSc2n[nH]c(N)n2)sc(CC)c1C	50	0.5	76*	0.2	.
COC(=O)c1c(-c2ccncc2)csc1NC(=O)c1ccoc1C	94*	0.1	74*	0.3	0
Cc1nn(-c2ccccc2)c2c1C(c1ccccc1)C(C#N)=C(N)O2 (configuration not stated)	90*	0.1	87*	0.1	8
CCCNC(=O)C(=O)NCCC1=CCCCC1	54*	0.5	10	0.9	3
CC(C)C(c1nnnn1Cc1ccc(F)cc1)N1CCN(C2CCCCC2)CC1 (configuration not stated)	-2	1	5	0.9	1
Cc1cc(NC(=O)CSc2ccc3nnc(-c4cccs4)n3n2)no1	14	0.9	75*	0.2	2
Cc1ccc(Nc2nc(-c3c(C)nc4ncccn34)cs2)cc1	19	0.8	-103	2*	6
Cc1ccc(S(=O)(=O)NC(=O)NCc2ccccn2)cc1	0	1	5	1	-1
Cc1ccc(-n2ncc3c(=O)[nH]c(SCC(=O)N4CCC(C)CC4)nc32)cc1C	8	0.9	21	0.8	.
OCCN(Cc1ccccc1)CC1CC2C=CC1C2 (configuration not stated)	34	0.7	2	1	0
COc1ccc(CN2CCN(S(=O)(=O)c3ccc(F)cc3)CC2)c(OC)c1OC	87*	0.1	40	0.6	-6
COc1cc(OC)cc(-c2nc(N)n[nH]2)c1	52*	0.5	13	0.9	-4
O=C(CN(C(=O)c1ccc2c(c1)OCCO2)c1ccccc1)NCC1CCCO1 (configuration not stated)	42	0.6	66*	0.3	-9
CC(C)OC(=O)c1c(NC(=O)c2cnn3c2NC(c2ccccc2)CC3C(F)F)sc2c1CCCC2 (configuration not stated)	-2	1	-9	1.1	-6
CCC(=O)Nn1cnc2c(c1=O)C1(CCCCC1)Cc1ccccc1-2	42	0.6	-9	1.1	5
COc1ccc(Cn2nnnc2C(c2cc3cc(C)cc(C)c3[nH]c2=O)N2CCOCC2)cc1 (configuration not stated)	19	0.8	49	0.5	-4
CC1CC(=O)N(CC(=O)N2CCCC2)c2ccccc2S1 (configuration not stated)	-8	1.1	-24	1.2	.
Cc1ccc(CCN2CC(C(=O)NCCCN3CCN(C)CC3)CC2=O)cc1 (configuration not stated)	1	1	7	0.9	-10
Oc1ccc(-c2nc(=S)[nH][nH]2)cc1	.	.	.	.	-6

Screens as filed in PubChem BioAssay.
